Data reported in article PMC11006913.
Residue numbers refer to the chain shown, from its start.

Tests used:
Test in all cases: PBM; 200 nM protein, PBS
Details in all cases: dsDNA, one strand shown
HOXB4 [1] = target: HOXB4 (Homo sapiens, UniProt P17483 148-234)
VENTX [2] = target: T1, VENTX (Homo sapiens, UniProt O95231 78-163, R121Q)
T1 sequence: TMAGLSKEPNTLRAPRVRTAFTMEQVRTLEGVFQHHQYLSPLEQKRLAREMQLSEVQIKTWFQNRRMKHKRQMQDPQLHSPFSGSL

HOXA4 [3] = target: HOXA4 (Homo sapiens, UniProt Q00056 201-287, W262R)
PRRX1 [4] = target: PRRX1 (Homo sapiens, UniProt P54821 80-166, F113S)
VENTX [5] = target: T2, VENTX (Homo sapiens, UniProt O95231 78-163, Y115F)
T2 sequence: T1 sequence with Y38F, Q44R

HOXB6 = HOXB6 (Homo sapiens, UniProt P17509 132-218, K202E)
HOXA2 = HOXA2 (Homo sapiens, UniProt O43364 129-215, R185T)
HOXA4 [6] = target: HOXA4 (Homo sapiens, UniProt Q00056 201-287, R217L)
HOXB4 [7] = target: HOXB4 (Homo sapiens, UniProt P17483 148-234, V174I)
MSX2 [8] = target: MSX2 (Homo sapiens, UniProt P35548 130-214, R199I)
PAX4 [9] = target: T3, PAX4 (Homo sapiens, UniProt O43316 9-242, R200Q)
T3 sequence: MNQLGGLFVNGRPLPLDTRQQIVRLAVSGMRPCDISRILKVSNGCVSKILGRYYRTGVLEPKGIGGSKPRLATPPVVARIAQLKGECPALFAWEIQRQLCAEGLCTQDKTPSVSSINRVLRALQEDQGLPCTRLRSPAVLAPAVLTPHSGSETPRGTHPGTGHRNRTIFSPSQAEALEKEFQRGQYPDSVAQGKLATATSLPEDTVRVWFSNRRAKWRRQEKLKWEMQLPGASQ

PAX4 [10] = target: T4, PAX4 (Homo sapiens, UniProt O43316 9-242, F177V)
T4 sequence: T3 sequence with F169V, Q192R

HOXA4 [11] = target: HOXA4 (Homo sapiens, UniProt Q00056 201-287)
MSX2 [12] = target: MSX2 (Homo sapiens, UniProt P35548 130-214)
PAX4 [13] = target: T5, PAX4 (Homo sapiens, UniProt O43316 9-242, F177Y)
T5 sequence: T3 sequence with F169Y, Q192R

MSX2 [14] = target: MSX2 (Homo sapiens, UniProt P35548 130-214, F161Y)
VAX1 [15] = target: VAX1 (Homo sapiens, UniProt Q5SQQ9 86-172, T142I)
HOXA4 [16] = target: HOXA4 (Homo sapiens, UniProt Q00056 201-287, W262F)
PRRX1 [17] = target: PRRX1 (Homo sapiens, UniProt P54821 80-166)
VAX1 [18] = target: VAX1 (Homo sapiens, UniProt Q5SQQ9 86-172, K157R)
Sequence of VAX1 (Homo sapiens, UniProt Q5SQQ9 86-172, K157R) (Q5SQQ9 86-172 K157R): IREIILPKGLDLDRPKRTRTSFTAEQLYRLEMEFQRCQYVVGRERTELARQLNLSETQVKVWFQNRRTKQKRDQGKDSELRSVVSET

Sequence of MSX2 (Homo sapiens, UniProt P35548 130-214, F161Y) (P35548 130-214 F161Y): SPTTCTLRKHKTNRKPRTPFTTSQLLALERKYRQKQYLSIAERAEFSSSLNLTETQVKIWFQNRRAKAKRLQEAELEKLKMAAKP
Sequence of MSX2 (Homo sapiens, UniProt P35548 130-214) (P35548 130-214): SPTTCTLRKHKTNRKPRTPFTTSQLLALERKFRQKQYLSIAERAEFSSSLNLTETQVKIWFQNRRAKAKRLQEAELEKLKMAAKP
Sequence of HOXB4 (Homo sapiens, UniProt P17483 148-234, V174I) (P17483 148-234 V174I): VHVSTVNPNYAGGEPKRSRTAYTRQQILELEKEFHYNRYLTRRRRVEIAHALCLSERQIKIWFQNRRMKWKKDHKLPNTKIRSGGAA
Sequence of PRRX1 (Homo sapiens, UniProt P54821 80-166) (P54821 80-166): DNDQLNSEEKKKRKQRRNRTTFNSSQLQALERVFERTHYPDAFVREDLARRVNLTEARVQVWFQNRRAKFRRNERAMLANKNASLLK
Sequence of HOXA4 (Homo sapiens, UniProt Q00056 201-287, W262F) (Q00056 201-287 W262F): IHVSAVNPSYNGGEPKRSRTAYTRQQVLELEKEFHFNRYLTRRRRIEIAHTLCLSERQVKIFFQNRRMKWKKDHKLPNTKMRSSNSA
Sequence of MSX2 (Homo sapiens, UniProt P35548 130-214, R199I) (P35548 130-214 R199I): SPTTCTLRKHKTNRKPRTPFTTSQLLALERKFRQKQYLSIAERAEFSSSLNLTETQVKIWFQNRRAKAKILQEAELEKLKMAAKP
Sequence of HOXA2 (O43364 129-215 R185T): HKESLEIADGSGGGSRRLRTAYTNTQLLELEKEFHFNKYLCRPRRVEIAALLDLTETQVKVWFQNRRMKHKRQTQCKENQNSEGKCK
Sequence of HOXB4 (Homo sapiens, UniProt P17483 148-234) (P17483 148-234): as the sequence (P17483 148-234 V174I) above, with I27V counted along it
Sequence of HOXB6 (P17509 132-218 K202E): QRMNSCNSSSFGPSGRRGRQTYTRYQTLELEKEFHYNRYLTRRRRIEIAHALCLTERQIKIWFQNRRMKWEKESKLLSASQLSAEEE
Sequence of HOXA4 (Homo sapiens, UniProt Q00056 201-287, R217L) (Q00056 201-287 R217L): as the sequence (Q00056 201-287 W262F) above, with R17L, F62W counted along it
Sequence of VAX1 (Homo sapiens, UniProt Q5SQQ9 86-172, T142I) (Q5SQQ9 86-172 T142I): as the sequence (Q5SQQ9 86-172 K157R) above, with T57I, R72K counted along it
Sequence of PRRX1 (Homo sapiens, UniProt P54821 80-166, F113S) (P54821 80-166 F113S): as the sequence (P54821 80-166) above, with F34S counted along it
Sequence of HOXA4 (Homo sapiens, UniProt Q00056 201-287) (Q00056 201-287): as the sequence (Q00056 201-287 W262F) above, with F62W counted along it
Sequence of HOXA4 (Homo sapiens, UniProt Q00056 201-287, W262R) (Q00056 201-287 W262R): as the sequence (Q00056 201-287 W262F) above, with F62R counted along it

Q: Which results are given for TAATTATA?
A: binding signal (HOXB4 [1]): 13.5 upbm affinity estimate (log intensity, higher = more binding, comparable within an allelic series); binding signal (VENTX [2]): 11.9 upbm affinity estimate (log intensity, higher = more binding, comparable within an allelic series); binding signal (HOXA4 [3]): 10.8 upbm affinity estimate (log intensity, higher = more binding, comparable within an allelic series); binding signal (PRRX1 [4]): 11.8 upbm affinity estimate (log intensity, higher = more binding, comparable within an allelic series); binding signal (VENTX [5]): 11.8 upbm affinity estimate (log intensity, higher = more binding, comparable within an allelic series); binding signal (HOXB6): 10.3 upbm affinity estimate (log intensity, higher = more binding, comparable within an allelic series); binding signal (HOXA2): 13.6 upbm affinity estimate (log intensity, higher = more binding, comparable within an allelic series); binding signal (HOXA4 [6]): 12.7 upbm affinity estimate (log intensity, higher = more binding, comparable within an allelic series); binding signal (HOXB4 [7]): 14.3 upbm affinity estimate (log intensity, higher = more binding, comparable within an allelic series); binding signal (MSX2 [8]): 13 upbm affinity estimate (log intensity, higher = more binding, comparable within an allelic series); binding signal (PAX4 [9]): 12.1 upbm affinity estimate (log intensity, higher = more binding, comparable within an allelic series); binding signal (PAX4 [10]): 10.7 upbm affinity estimate (log intensity, higher = more binding, comparable within an allelic series); binding signal (HOXA4 [11]): 14.2 upbm affinity estimate (log intensity, higher = more binding, comparable within an allelic series); binding signal (MSX2 [12]): 14 upbm affinity estimate (log intensity, higher = more binding, comparable within an allelic series); binding signal (PAX4 [13]): 11 upbm affinity estimate (log intensity, higher = more binding, comparable within an allelic series); binding signal (MSX2 [14]): 13.6 upbm affinity estimate (log intensity, higher = more binding, comparable within an allelic series); binding signal (VAX1 [15]): 13.4 upbm affinity estimate (log intensity, higher = more binding, comparable within an allelic series); binding signal (HOXA4 [16]): 12.1 upbm affinity estimate (log intensity, higher = more binding, comparable within an allelic series); binding signal (PRRX1 [17]): 13.6 upbm affinity estimate (log intensity, higher = more binding, comparable within an allelic series); binding signal (VAX1 [18]): 13.4 upbm affinity estimate (log intensity, higher = more binding, comparable within an allelic series)

Q: What does the source list for CTAATTAA?
A: binding signal (HOXB4 [1]): 13.3 upbm affinity estimate (log intensity, higher = more binding, comparable within an allelic series); binding signal (VENTX [2]): 12.7 upbm affinity estimate (log intensity, higher = more binding, comparable within an allelic series); binding signal (HOXA4 [3]): 11 upbm affinity estimate (log intensity, higher = more binding, comparable within an allelic series); binding signal (PRRX1 [4]): 12.1 upbm affinity estimate (log intensity, higher = more binding, comparable within an allelic series); binding signal (VENTX [5]): 12.4 upbm affinity estimate (log intensity, higher = more binding, comparable within an allelic series); binding signal (HOXB6): 10.1 upbm affinity estimate (log intensity, higher = more binding, comparable within an allelic series); binding signal (HOXA2): 13.8 upbm affinity estimate (log intensity, higher = more binding, comparable within an allelic series); binding signal (HOXA4 [6]): 12.9 upbm affinity estimate (log intensity, higher = more binding, comparable within an allelic series); binding signal (HOXB4 [7]): 13.9 upbm affinity estimate (log intensity, higher = more binding, comparable within an allelic series); binding signal (MSX2 [8]): 13.3 upbm affinity estimate (log intensity, higher = more binding, comparable within an allelic series); binding signal (PAX4 [9]): 12.9 upbm affinity estimate (log intensity, higher = more binding, comparable within an allelic series); binding signal (PAX4 [10]): 11.2 upbm affinity estimate (log intensity, higher = more binding, comparable within an allelic series); binding signal (HOXA4 [11]): 14.2 upbm affinity estimate (log intensity, higher = more binding, comparable within an allelic series); binding signal (MSX2 [12]): 14.1 upbm affinity estimate (log intensity, higher = more binding, comparable within an allelic series); binding signal (PAX4 [13]): 11.7 upbm affinity estimate (log intensity, higher = more binding, comparable within an allelic series); binding signal (MSX2 [14]): 13.7 upbm affinity estimate (log intensity, higher = more binding, comparable within an allelic series); binding signal (VAX1 [15]): 13.8 upbm affinity estimate (log intensity, higher = more binding, comparable within an allelic series); binding signal (HOXA4 [16]): 12.7 upbm affinity estimate (log intensity, higher = more binding, comparable within an allelic series); binding signal (PRRX1 [17]): 13.7 upbm affinity estimate (log intensity, higher = more binding, comparable within an allelic series); binding signal (VAX1 [18]): 13.8 upbm affinity estimate (log intensity, higher = more binding, comparable within an allelic series)

Q: What does the source list for ATTAATTG?
A: binding signal (HOXB4 [1]): 13.4 upbm affinity estimate (log intensity, higher = more binding, comparable within an allelic series); binding signal (VENTX [2]): 12.2 upbm affinity estimate (log intensity, higher = more binding, comparable within an allelic series); binding signal (HOXA4 [3]): 10.7 upbm affinity estimate (log intensity, higher = more binding, comparable within an allelic series); binding signal (PRRX1 [4]): 11.4 upbm affinity estimate (log intensity, higher = more binding, comparable within an allelic series); binding signal (VENTX [5]): 11.9 upbm affinity estimate (log intensity, higher = more binding, comparable within an allelic series); binding signal (HOXB6): 10.1 upbm affinity estimate (log intensity, higher = more binding, comparable within an allelic series); binding signal (HOXA2): 13.3 upbm affinity estimate (log intensity, higher = more binding, comparable within an allelic series); binding signal (HOXA4 [6]): 12.5 upbm affinity estimate (log intensity, higher = more binding, comparable within an allelic series); binding signal (HOXB4 [7]): 14.2 upbm affinity estimate (log intensity, higher = more binding, comparable within an allelic series); binding signal (MSX2 [8]): 13.1 upbm affinity estimate (log intensity, higher = more binding, comparable within an allelic series); binding signal (PAX4 [9]): 12.2 upbm affinity estimate (log intensity, higher = more binding, comparable within an allelic series); binding signal (PAX4 [10]): 10.7 upbm affinity estimate (log intensity, higher = more binding, comparable within an allelic series); binding signal (HOXA4 [11]): 14 upbm affinity estimate (log intensity, higher = more binding, comparable within an allelic series); binding signal (MSX2 [12]): 14 upbm affinity estimate (log intensity, higher = more binding, comparable within an allelic series); binding signal (PAX4 [13]): 11.2 upbm affinity estimate (log intensity, higher = more binding, comparable within an allelic series); binding signal (MSX2 [14]): 13.7 upbm affinity estimate (log intensity, higher = more binding, comparable within an allelic series); binding signal (VAX1 [15]): 12.9 upbm affinity estimate (log intensity, higher = more binding, comparable within an allelic series); binding signal (HOXA4 [16]): 11.8 upbm affinity estimate (log intensity, higher = more binding, comparable within an allelic series); binding signal (PRRX1 [17]): 13.4 upbm affinity estimate (log intensity, higher = more binding, comparable within an allelic series); binding signal (VAX1 [18]): 12.9 upbm affinity estimate (log intensity, higher = more binding, comparable within an allelic series)

Q: For CGTAATTA, which binding signal (HOXB4 [1]) is on record?
A: Its binding signal is 13.5 upbm affinity estimate (log intensity, higher = more binding, comparable within an allelic series).

Q: And the binding signal (VENTX [2])?
A: The binding signal was 12.2 upbm affinity estimate (log intensity, higher = more binding, comparable within an allelic series).

Q: And the binding signal (HOXA4 [3])?
A: Its binding signal is 10.7 upbm affinity estimate (log intensity, higher = more binding, comparable within an allelic series).

Q: What about the binding signal (PRRX1 [4]) of the same sequence?
A: Its binding signal is 11.5 upbm affinity estimate (log intensity, higher = more binding, comparable within an allelic series).

Q: And the binding signal (VENTX [5])?
A: The binding signal was 12.3 upbm affinity estimate (log intensity, higher = more binding, comparable within an allelic series).

Q: What about the binding signal (HOXB6) of the same sequence?
A: The binding signal was 10.2 upbm affinity estimate (log intensity, higher = more binding, comparable within an allelic series).

Q: And the binding signal (HOXA2)?
A: Its binding signal is 13.9 upbm affinity estimate (log intensity, higher = more binding, comparable within an allelic series).

Q: What about the binding signal (HOXA4 [6]) of the same sequence?
A: Its binding signal is 12.7 upbm affinity estimate (log intensity, higher = more binding, comparable within an allelic series).

Q: And the binding signal (HOXB4 [7])?
A: Its binding signal is 14.3 upbm affinity estimate (log intensity, higher = more binding, comparable within an allelic series).

Q: What about the binding signal (MSX2 [8]) of the same sequence?
A: Its binding signal is 12.9 upbm affinity estimate (log intensity, higher = more binding, comparable within an allelic series).

Q: What about the binding signal (PAX4 [9]) of the same sequence?
A: The binding signal was 12.3 upbm affinity estimate (log intensity, higher = more binding, comparable within an allelic series).

Q: And the binding signal (PAX4 [10])?
A: The binding signal was 10.7 upbm affinity estimate (log intensity, higher = more binding, comparable within an allelic series).

Q: And the binding signal (HOXA4 [11])?
A: The binding signal was 14.2 upbm affinity estimate (log intensity, higher = more binding, comparable within an allelic series).

Q: And the binding signal (MSX2 [12])?
A: The binding signal was 14 upbm affinity estimate (log intensity, higher = more binding, comparable within an allelic series).

Q: What about the binding signal (PAX4 [13]) of the same sequence?
A: Its binding signal is 11.1 upbm affinity estimate (log intensity, higher = more binding, comparable within an allelic series).

Q: And the binding signal (MSX2 [14])?
A: The binding signal was 13.6 upbm affinity estimate (log intensity, higher = more binding, comparable within an allelic series).

Q: What about the binding signal (VAX1 [15]) of the same sequence?
A: Its binding signal is 13.6 upbm affinity estimate (log intensity, higher = more binding, comparable within an allelic series).

Q: What about the binding signal (HOXA4 [16]) of the same sequence?
A: Its binding signal is 12.3 upbm affinity estimate (log intensity, higher = more binding, comparable within an allelic series).

Q: And the binding signal (PRRX1 [17])?
A: The binding signal was 13.5 upbm affinity estimate (log intensity, higher = more binding, comparable within an allelic series).

Q: What about the binding signal (VAX1 [18]) of the same sequence?
A: Its binding signal is 13.7 upbm affinity estimate (log intensity, higher = more binding, comparable within an allelic series).
